“And” between values parts separate entries of the source, which are not always exact repeats. Equal values may be shown once. Records with an inconclusive call do not appear. More than one record can exist for a structure, and the calls need not agree. The source made the active and inactive calls. How the source made its calls, unless noted: active means hit-call score of the fitted dose curve at least 0.9, where 1 is the maximum; inactive means score below 0.9.
What was measured:
[1] = target: Estrogen receptor beta (Homo sapiens) (UniProt Q92731); test: OT_ER_ERbERb_1440: Odyssey Thera (OT) 24-hour HEK293T Protein-Complementation Assay for Estrogen Receptor-beta/-beta Homodimer (AID 2283380; active means hit-call score of the fitted dose curve at least 0.9, where 1 is the maximum;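 further: scored as signal increase over DMSO baseline for both agonists and antagonists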)
Procedure, shortened: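 HEK293T cells stably expressing ER beta LBD (aa 310-547) homodimer fragment-complementation reporter, dosed 24 h. Cells formaldehyde-fixed, Draq5-stained; gain in nuclear (agonist) or nuclear plus cytoplasmic (antagonist) fluorescence versus DMSO read by laser scanning cytometry.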

[2] = target: Retinoic acid receptor RXR-alpha (Homo sapiens) (UniProt P19793); test: OT_NURR1_NURR1RXRa_0480: Odyssey Thera (OT) 8-hour HEK293T Protein Complementation Assay for Nurr1/retinoid X receptor (RXR) (AID 2283385; active means hit-call score of the fitted dose curve at least 0.9, where 1 is the maximum)
Procedure, shortened: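 Interaction of bait and prey reconstitutes a functional reporter, whose fluorescence was measured in HEK293T cells dosed with compound for 8 hours. Signal gain relative to DMSO defined the single endpoint.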

[3] = ACEA_AR_agonist_AUC_viability: ACEA Biosciences xCELLigence Real-Time Cell Analysis on Androgen Receptor Agonism for Viability (AID 2283775; active means hit-call score of the fitted dose curve at least 0.9, where 1 is the maximum;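 on AC50: viability read 80 hours after compound addition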)
Procedure, shortened: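 22Rv1 cells; impedance growth kinetics; 8-pt 1:4 dilutions from 100 uM top final, ≤0.5% DMSO; n = 2; 80 h read; AUC viability, loss-of-signal vs DMSO.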

[4] = ACEA_AR_antagonist_AUC_viability: ACEA Biosciences xCELLigence Real-Time Cell Analysis on Androgen Receptor Antagonism for Viability (AID 2283776; active means hit-call score of the fitted dose curve at least 0.9, where 1 is the maximum;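 further: 22Rv1 human prostate cancer cells growing on impedance electrode plates; area under impedance growth curve at 80 h after dosing as viability; hits lower the growth signal relative to DMSO meaning cytotoxicity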)
Procedure, shortened: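 Impedance read-out (RT-CES): area under growth curve at 80 h post-dose, loss of signal scored vs DMSO baseline. 22Rv1 cells; 8-pt 1:4 series, top 100 uM final, ≤0.5% DMSO; biological duplicate.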

[5] = CCTE_Harrill_HTTr_Viability_MCF7: CCTE's 6-hour Cell Viability Assessment for the High-Throughput Transcriptomics (HTTr) Platform, in MCF-7 cells cultured in DMEM + 10% fetal bovine serum, Harrill Lab (AID 2284010)
Procedure, shortened: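 Read-out is propidium iodide gain of signal by high-content imaging, reflecting membrane integrity loss. Measurements are taken 6 h after dosing, eight concentrations per chemical, with DMSO serving as baseline for bidirectional curve fitting.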

[6] = CCTE_Harrill_HTTr_Apoptosis_MCF7: CCTE's 6-hour Apoptosis Assessment for the High-Throughput Transcriptomics (HTTr) Platform, in MCF-7 cells cultured in DMEM + 10% fetal bovine serum, Harrill Lab (AID 2284011)
Procedure, shortened: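 Apoptosis in MCF-7 cells grown in DMEM with 10% fetal bovine serum was scored after a six hour exposure by high content imaging of caspase-3/7 activation (CellEvent Caspase 3/7 Green), with DMSO serving as negative control and baseline.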

[7] = ATG_ERE_CIS: Attagene CIS-FACTORIAL HepG2 Assay for Estrogen Response Element (ERE) (AID 2282940); settings: HepG2 ERE cis-reporter, Attagene RNA transcript; actives raise or lower the signal
Procedure, shortened: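 Readout: reporter mRNA induction by RT-PCR, FAM-labelled primer extension, HpaI digestion and capillary electrophoresis, 24 h after dosing transfected HepG2 cells. Endogenous transcription factors act on cis-element-regulated reporters. Gain or loss fitted against DMSO.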

[8] = target: Retinoic acid receptor RXR-alpha (Homo sapiens) (UniProt P19793); test: OT_NURR1_NURR1RXRa_1440: Odyssey Thera (OT) 24-hour HEK293T Protein Complementation Assay for Nurr1/retinoid X receptor (RXR) (AID 2283386; active means hit-call score of the fitted dose curve at least 0.9, where 1 is the maximum)
Procedure, shortened: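 Steps: fragment-tagged Nurr1 and RXRα expressed in HEK293T; compounds added; after 24 h, complemented reporter quantified by fluorescence intensity; signal increase over DMSO fitted as the single endpoint.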

[9] = target: Bile acid receptor (Homo sapiens) (UniProt Q96RI1); test: ATG_FXR_TRANS: Attagene TRANS-FACTORIAL HepG2 Assay for Farnesoid X Receptor (FXR) (AID 2282979; active means hit-call score of the fitted dose curve at least 0.9, where 1 is the maximum;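 further: hits raise reporter mRNA above DMSO so AC50 marks FXR activation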); settings: HepG2 Attagene TRANS FXR-GAL4 reporter transcription
Procedure, shortened: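 After 24 h chemical treatment of transfected HepG2 cells, GAL4-UAS reporter transcripts driven by an exogenous FXR-GAL4 fusion were measured by RT-PCR and capillary electrophoresis. Increases over DMSO were fitted.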

[10] = BSK_4H_Eotaxin3: BioMAP Diversity Plus: 4H Assay for Eotaxin 3 Biomarker Activity (AID 2283000); settings: primary human endothelial cells (HUVEC); actives raise or lower the signal
Procedure, shortened: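 ELISA quantitation of CCL26 (Eotaxin-3) protein from chemically dosed human vascular endothelial cells at 24 h; increases and decreases both scored relative to DMSO-treated baseline.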

[11] = read-out: Intercellular Adhesion Molecule 1 (ICAM1), ICAM1 (gene 3383); test: BSK_3C_ICAM1: BioMAP Diversity Plus: 3C Assay for Intercellular Adhesion Molecule 1 (ICAM1) Biomarker Activity (AID 2283003); settings: primary human endothelial cells (HUVEC); actives raise or lower the signal
Procedure, shortened: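 Chemicals are dosed onto primary human umbilical vein endothelium (3C system). After 24 h, ICAM-1 is measured by ELISA, and responses are fitted bidirectionally relative to DMSO.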

[12] = read-out: Monokine induced gamma interferon (MIG), CXCL9 (gene 4283); test: BSK_3C_MIG: BioMAP Diversity Plus: 3C Assay for Monokine induced gamma interferon (MIG) Biomarker Activity (AID 2283021); settings: primary human endothelial cells (HUVEC); actives raise or lower the signal;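 on AC50: MIG protein level measured by immunoassay in the treated endothelial cultures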
Procedure, shortened: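 Endothelial primary cells (human umbilical vein) are dosed with test chemical in the 3C system. MIG levels are measured by ELISA at 24 h and fitted in both directions relative to DMSO.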

[13] = read-out: Urokinase-type plasminogen activator receptor (uPAR), PLAUR (gene 5329); test: BSK_4H_uPAR: BioMAP Diversity Plus: 4H Assay for Urokinase-type plasminogen activator receptor (uPAR) Biomarker Activity (AID 2283030); settings: primary human endothelial cells (HUVEC); actives raise or lower the signal
Procedure, shortened: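 Endpoint derived via bidirectional curve fitting against DMSO baseline; readout was ELISA detection of uPAR on umbilical vein endothelial cells at 24 h post-treatment, with SRB-stained parallel cultures assessing cytotoxicity.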

[14] = read-out: Monokine induced gamma interferon (MIG), CXCL9 (gene 4283); test: BSK_BE3C_MIG: BioMAP Diversity Plus: BE3C Assay for Monokine induced gamma interferon (MIG) Biomarker Activity (AID 2283035); settings: primary human bronchial epithelial cells; actives raise or lower the signal
Procedure, shortened: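 Dose cells (human primary bronchial epithelial), incubate 24 h, quantify MIG by ELISA, then fit concentration–response in both directions relative to DMSO control.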

[15] = read-out: Plasminogen activator inhibitor-1 (PAI1), SERPINE1 (gene 5054); test: BSK_BE3C_PAI1: BioMAP Diversity Plus: BE3C Assay for Plasminogen activator inhibitor-1 (PAI1) Biomarker Activity (AID 2283037); settings: primary human bronchial epithelial cells; actives raise or lower the signal
Procedure, shortened: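 Values derive from bidirectional fitting against DMSO baseline of PAI-1 levels, measured by ELISA in human bronchial epithelial cells 24 h after compound addition.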

[16] = read-out: urokinase plasminogen activator (uPA), PLAU (gene 5328); test: BSK_BE3C_uPA: BioMAP Diversity Plus: BE3C Assay for urokinase plasminogen activator (uPA) Biomarker Activity (AID 2283038); settings: primary human bronchial epithelial cells; actives raise or lower the signal
Procedure, shortened: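 Using confluent primary human lung bronchial epithelial cultures, we dosed chemicals, waited 24 h, then ran a uPA ELISA, fitting bidirectionally against DMSO.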

[17] = read-out: Tissue plasminogen activator (tPA), PLAT (gene 5327); test: BSK_BE3C_tPA: BioMAP Diversity Plus: BE3C Assay for Tissue plasminogen activator (tPA) Biomarker Activity (AID 2283041); settings: primary human bronchial epithelial cells; actives raise or lower the signal
Procedure, shortened: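 Gain- or loss-of-signal in tPA, measured by ELISA, derived by bidirectional fitting against DMSO. Cells: human primary bronchial epithelial; read at 24 h after chemical dosing.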

[18] = read-out: serum amyloid A (SAA), SAA1 (gene 6288); test: BSK_CASM3C_SAA: BioMAP Diversity Plus: CASM3C Assay for serum amyloid A (SAA) Biomarker Activity (AID 2283049); settings: primary human coronary artery smooth muscle cells; actives raise or lower the signal;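 further: SAA protein level quantified by ELISA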
[19] = read-out: Thrombomodulin, THBD (gene 7056); test: BSK_CASM3C_Thrombomodulin: BioMAP Diversity Plus: CASM3C Assay for Thrombomodulin Biomarker Activity (AID 2283051); settings: primary human coronary artery smooth muscle cells; actives raise or lower the signal;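 further: thrombomodulin protein level measured by ELISA 24 h after dosing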

Measured: AC50

Chain of Bile acid receptor (Homo sapiens) (Q96RI1 whole entry, looked up, the tested form may be a part): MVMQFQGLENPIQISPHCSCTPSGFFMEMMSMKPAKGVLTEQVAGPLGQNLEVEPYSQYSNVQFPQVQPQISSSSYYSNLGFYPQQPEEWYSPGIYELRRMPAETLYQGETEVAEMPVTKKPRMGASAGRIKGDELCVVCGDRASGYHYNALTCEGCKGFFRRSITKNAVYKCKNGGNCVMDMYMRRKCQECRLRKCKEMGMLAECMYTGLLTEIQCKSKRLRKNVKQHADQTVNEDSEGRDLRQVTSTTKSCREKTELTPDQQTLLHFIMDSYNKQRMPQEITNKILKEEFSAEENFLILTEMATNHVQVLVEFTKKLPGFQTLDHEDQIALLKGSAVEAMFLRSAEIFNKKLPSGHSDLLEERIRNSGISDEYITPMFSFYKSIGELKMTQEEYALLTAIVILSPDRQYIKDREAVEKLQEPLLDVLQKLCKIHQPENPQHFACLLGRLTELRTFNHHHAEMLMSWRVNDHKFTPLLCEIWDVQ
Chain of Estrogen receptor beta (Homo sapiens) (Q92731 whole entry, looked up, the tested form may be a part): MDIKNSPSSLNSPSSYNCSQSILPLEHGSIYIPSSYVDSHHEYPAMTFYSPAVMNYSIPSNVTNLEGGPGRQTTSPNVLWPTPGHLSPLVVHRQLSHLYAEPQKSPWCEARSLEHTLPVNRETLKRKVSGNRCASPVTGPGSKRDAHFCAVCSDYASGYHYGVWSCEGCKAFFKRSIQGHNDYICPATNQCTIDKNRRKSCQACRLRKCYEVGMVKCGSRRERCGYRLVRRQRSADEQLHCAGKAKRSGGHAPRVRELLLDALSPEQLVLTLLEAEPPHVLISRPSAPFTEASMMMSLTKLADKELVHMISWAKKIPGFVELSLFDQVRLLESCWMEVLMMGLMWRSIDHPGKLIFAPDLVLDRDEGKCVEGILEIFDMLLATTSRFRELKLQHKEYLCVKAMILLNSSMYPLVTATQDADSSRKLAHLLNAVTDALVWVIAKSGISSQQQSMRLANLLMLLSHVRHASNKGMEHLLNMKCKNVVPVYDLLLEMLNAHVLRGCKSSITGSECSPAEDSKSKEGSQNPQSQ
Chain of Retinoic acid receptor RXR-alpha (Homo sapiens) (P19793 whole entry, looked up, the tested form may be a part): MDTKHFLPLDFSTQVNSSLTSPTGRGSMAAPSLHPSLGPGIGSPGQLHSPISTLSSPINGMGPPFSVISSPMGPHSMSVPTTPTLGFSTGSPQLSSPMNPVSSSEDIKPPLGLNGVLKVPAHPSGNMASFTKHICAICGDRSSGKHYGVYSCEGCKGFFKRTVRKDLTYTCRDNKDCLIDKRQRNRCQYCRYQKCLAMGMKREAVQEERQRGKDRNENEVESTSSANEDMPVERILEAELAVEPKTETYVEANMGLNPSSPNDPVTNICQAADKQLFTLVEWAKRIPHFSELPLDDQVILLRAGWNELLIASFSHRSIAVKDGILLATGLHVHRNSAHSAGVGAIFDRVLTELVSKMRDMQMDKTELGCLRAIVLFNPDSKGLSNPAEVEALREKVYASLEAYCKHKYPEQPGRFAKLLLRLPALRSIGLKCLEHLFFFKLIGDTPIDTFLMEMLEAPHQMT

CCc1cccc(C)c1N(C(=O)CCl)[C@@H](C)COC
inactive: [1] | [2] | [3] | [4] | [5] | [6]

c1ccc(P(c2ccccc2)c2ccccc2)cc1
inactive: [1] | [2] | [8] | [4]
active: [7] 23.5 µM

CC1OC(C)OC(C)O1 (stereo not drawn)
inactive: [9]

Nc1ccc(-c2ccc(N)c(N)c2)cc1N
active: [15] 11.1 µM
inactive: [9] | [10] | [11] | [12] | [13] | [14] | [16] | [17] | [18] | [19]

CC(C)(C)C(O)C(Oc1ccc(-c2ccccc2)cc1)n1cncn1 (stereo not drawn)
active: [10] 32.3 µM | [13] 31.8 µM | [15] 5.39 µM | [18] 20 µM
not listed: [1] | [2] | [3] | [4] | [5] | [8]
inactive: all other assays above

O=C(O)CCCc1ccc(N(CCCl)CCCl)cc1
inactive: [7] | [11] | [12] | [13] | [14] | [15] | [16] | [17] | [18] | [19] | [5]
active: [10] 26.3 µM and 20 µM | [11] 20 µM | [12] 32.8 µM | [13] 0.687 µM | [14] 28.9 µM | [15] 3.97 µM | [16] 8.11 µM | [17] 10.7 µM | [18] 20 µM | [19] 5.06 µM

SCc1ccco1
inactive: [7]

Oc1ccc(Cl)cc1
inactive: [2] | [8] | [4] | [6]

Oc1ccc(C2(c3ccc(O)cc3)c3ccccc3-c3ccccc32)cc1
active: [10] 9.96 µM and 9.53 µM | [11] 32.5 µM and 22.6 µM | [12] 16 µM and 14.8 µM | [13] 16.5 µM and 14.4 µM | [14] 5.44 µM and 5.43 µM | [15] 5.27 µM and 5.31 µM | [16] 0.15 µM | [18] 20 µM | [19] 1.93 µM and 20 µM
inactive: [7] | [9] | [16] | [17]

CCCCCCCCCCCCCCCC[N+](C)(C)C
inactive: [1]
active: [3] 5.58 µM | [4] 6.1 µM

Reference: PubChem BioAssay (EPA / NIEHS)
